Laboratory results reported in the supplement of paper PMC12024424.
Structures can show the parent of a compound that is named as a salt.

Each compound was assayed on Staphylococcus aureus Sa2 (MRSA, cystic fibrosis isolate) (assay: growth reduction vs untreated control (OD550); higher = stronger antibacterial activity). Settings: 0.1 mM; 24 h.
Procedure: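 Single-dose screen of the MedChem Express Drug Repurposing Library (0.1 mM, 1% DMSO) against planktonic MRSA S. aureus Sa2 (CF isolate) in TSB in 96-well plates, 37 °C aerobic, 24 h. Assays were run in triplicate and repeated twice.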
`Nc1ccn([C@@H]2O[C@H](CO)[C@@H](O)C2(F)F)c(=O)n1` [Gemcitabine] gave a growth reduction of 100%. Work on `O=C(O)c1cc(-c2ccc(F)cc2F)ccc1O` [Diflunisal] yielded a growth reduction of 93.6%. Compound `C[C@@H]1CCc2ncc(F)cc2[C@H]2CCCN2c2ccn3ncc(c3n2)C(=O)N1` [Selitrectinib] has a growth reduction of 96.9%. With `CN[C@H]1CN(c2ccc3c(=O)c(C(=O)O)cn(-c4nccs4)c3n2)C[C@@H]1OC` [Voreloxin (Hydrochloride)] the growth reduction was 100%. With `CC(C)(C)C#Cc1cc(N(C(=O)[C@H]2CC[C@H](C)CC2)[C@H]2CC[C@H](O)CC2)c(C(=O)O)s1` [Lomibuvir] the growth reduction was 91.1%. For `O=C(O)c1ccc2nc(-c3cc(Cl)cc(Cl)c3)oc2c1` [Tafamidis], the growth reduction was 99.5%. Compound `COc1ccc(CN2CCN(C(c3ccc(F)cc3)c3ccc(F)cc3)CC2)c(OC)c1OC` [Lomerizine dihydrochloride] has a growth reduction of 100%. In the case of `CCN(CC)CCOc1ccc(C(=C(Cl)c2ccccc2)c2ccccc2)cc1` [Clomiphene (citrate)], the growth reduction is reported as 100%. `C=CC(=O)N1CC[C@@H](Oc2nc(Nc3ccc(N4CCC(N5CCN(C)CC5)CC4)cc3)c(C(N)=O)nc2CC)C1` [Naquotinib (mesylate)] was tested, and the growth reduction was 99.6%. `C/C=C(/C(=C/C)c1ccc(O)cc1)c1ccc(O)cc1` [Dienestrol] gave a growth reduction of 99.7%. For `CC(C)c1cc(Oc2c(Br)cc(NC(=O)CC(=O)O)cc2Br)ccc1O` [Eprotirome], the growth reduction was 99.3%. With `CC1(C)CCC(C)(C)c2cc(Cn3cccn3)c(/C=C/c3ccc(C(=O)O)cc3)cc21` [Palovarotene] the growth reduction was 100%. In the case of `CCCCCCNC(=O)n1cc(F)c(=O)[nH]c1=O` [Carmofur], the growth reduction is reported as 100%. `Cc1c(Cl)cccc1Nc1ccccc1C(=O)O` [Tolfenamic Acid] gave a growth reduction of 100%. Compound `CNCc1ccc(C)c(NC(=O)c2ccc(Nc3nc(-c4ccccc4)c4ccccc4n3)cc2)c1` has a growth reduction of 100%. In the case of `Cc1cc2c(cc1CC(=O)c1sccc1S(=O)(=O)Nc1onc(C)c1Cl)OCO2` [Sitaxsentan (sodium)], the growth reduction is reported as 98%. With `C[C@H](CCC(=O)O)[C@H]1CC[C@H]2[C@@H]3CC[C@@H]4C[C@H](O)CC[C@]4(C)[C@H]3C[C@H](O)[C@]12C` [Deoxycholic acid] the growth reduction was 98.3%. With `COc1cc2/c(=N/c3ccc(Br)cc3F)nc[nH]c2cc1OCC1CCN(C)CC1` [Vandetanib] the growth reduction was 100%. `O=c1ccc2ccc(O)c(O)c2o1` [Daphnetin] showed a growth reduction of 94.5%. `COc1cccc2c1c(O)c(C(=O)N(C)c1ccc(C(F)(F)F)cc1)c(=O)n2C` [Tasquinimod] was tested, and the growth reduction was 92.4%. `NC(=O)[C@@H]1CC[C@@H]2CN1C(=O)N2OS(=O)(=O)O` [Avibactam (sodium)] showed a growth reduction of 96.6%. `O=C(O)Cc1ccc(Cc2cc(-c3cccc(Cl)c3)nc(C(F)(F)F)c2)cc1` gave a growth reduction of 100%. `CN(Cc1cnc2nc(N)nc(N)c2n1)c1ccc(C(=O)N[C@@H](CCC(=O)O)C(=O)O)cc1` [Methotrexate] gave a growth reduction of 94.1%. For `Cn1cnc([N+](=O)[O-])c1C[N+](C)(C)C/C=C/C(=O)Nc1cc2c(Nc3ccc(Cl)c(Br)c3)ncnc2cn1` [Tarloxotinib (bromide)], the growth reduction was 99.6%. With `CC(C)(C)Cn1c(N)nc2ccc(-c3[nH]c(C(C)(C)C)nc3-c3ccc(F)cc3)nc21` [Ralimetinib dimesylate] the growth reduction was 100%. Work on `CCN(CC)CCOc1ccc(/C(=C(/Cl)c2ccccc2)c2ccccc2)cc1` [Enclomiphene (citrate)] yielded a growth reduction of 100%. In the case of `COc1cc(NC(C)CCCN)c2ncccc2c1` (stereo not given) [Primaquine (Diphosphate)], the growth reduction is reported as 91.2%. For `CC1=C(C)C(=O)C(CCCCCCCCCC[P+](c2ccccc2)(c2ccccc2)c2ccccc2)=CC1=O` [Visomitin], the growth reduction was 100%. In the case of `CC(C)N(CCCCOCC(=O)NS(C)(=O)=O)c1cnc(-c2ccccc2)c(-c2ccccc2)n1` [Selexipag], the growth reduction is reported as 100%. `Cc1cc2c(F)c(Oc3ncnn4cc(OC[C@@H](C)OC(=O)[C@H](C)N)c(C)c34)ccc2[nH]1` [Brivanib (alaninate)] showed a growth reduction of 100%. In the case of `CSc1ccc(OCc2ncc([N+](=O)[O-])n2C)cc1` [Fexinidazole], the growth reduction is reported as 98.5%. With `OCCN1CCN(CCCN2c3ccccc3Sc3ccc(Cl)cc32)CC1` [Perphenazine] the growth reduction was 100%. For `CC(=O)OC[C@H]1O[C@@H]([S-])[C@H](OC(C)=O)[C@@H](OC(C)=O)[C@@H]1OC(C)=O.CCP(CC)CC.[Au+]` [Auranofin], the growth reduction was 99.9%. `CC1(C)CC[C@]2(NC(=O)C(C)(F)F)CC[C@]3(C)[C@H](C(=O)C=C4[C@@]5(C)C=C(C#N)C(=O)C(C)(C)[C@@H]5CC[C@]43C)[C@@H]2C1` [Omaveloxolone] gave a growth reduction of 100%. `Cc1c(C)c2c(c(C)c1O)CCC(C)(COc1ccc(CC3SC(=O)NC3=O)cc1)O2` (stereo not given) [Troglitazone] showed a growth reduction of 97.5%. For `Cc1c(Cl)c(C)[n+]([O-])c(Cl)c1-c1noc(-c2cc(O)c(O)c([N+](=O)[O-])c2)n1` [Opicapone], the growth reduction was 99.2%. For `CCOC(=O)C1=C(C)NC(C)=C(C(=O)OC)C1c1cccc(Cl)c1Cl` (stereo not given) [Felodipine], the growth reduction was 100%. `CC(OC(=O)c1ccc(Cc2c(O)c3ccccc3oc2=O)cc1)(C(F)(F)F)C(F)(F)F` [Tecarfarin] showed a growth reduction of 100%. For `COc1ccc(C(=O)NC2(C(=O)O)Cc3ccccc3C2)cc1OCCc1cccc(C)c1`, the growth reduction was 90.3%. `Cc1nc2c([nH]1)-c1ccccc1N(C(=O)c1ccc(NC(=O)c3ccccc3-c3ccccc3)cc1)CC2` [Conivaptan (hydrochloride)] showed a growth reduction of 90.4%.
